# Compounds without any hit were thinned out: in the full panel of roughly 83,000, 20% have a hit.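 Plates (96-well) were seeded with cells, treated with compound at one concentration, and incubated for 48 hours before percent growth was determined.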 Unmarked numbers belong to inactive results. Calls of active or inactive are those of the source. How the source made its calls: active means growth percent below 10; inactive means the rest.
# Key:
# Assay in all cases: NCI-60 one-dose screen, 48 h (100 = growth as untreated, 0 = no growth, -100 = all killed)
# Conditions in all cases: 10 µM unless noted
# [1] = system: NCI-H23 lung
# [2] = system: NCI-H226 lung
# [3] = system: NCI-H322M lung
# [4] = system: HOP-62 NSCLC
# [5] = system: NCI-H460 lung
# [6] = system: HOP-92 NSCLC
# [7] = system: NCI-H522 lung
# [8] = system: A549/ATCC NSCLC
# [9] = system: 786-0 renal
# [10] = system: COLO 205 colon
# [11] = system: DU-145 prostate
# [12] = system: K-562 leukemia
# [13] = system: MALME-3M melanoma
# [14] = system: MDA-MB-231 breast
# [15] = system: RXF 393 renal
# [16] = system: SF-268 CNS
# [17] = system: SF-295 CNS
# [18] = system: SF-539 CNS
# [19] = system: UACC-257 melanoma
# [20] = system: M14 melanoma
SMILES,growth [1],growth [2],growth [3] [%],growth [4],growth [5],growth [6],growth [7],growth [8],growth [9],growth [10],growth [11],growth [12],growth [13],growth [14],growth [15],growth [16],growth [17],growth [18],growth [19],growth [20]
O=S(=O)(Nc1ccc(NS(=O)(=O)c2ccccc2)c(Cl)c1)c1ccccc1,103%,102%,115,110%,102%,95.3%,77.7%,101%,103%,114%,109%,95.4%,103%,104%,108%,101%,94.6%,105%,103%,101%
C=C1c2nc3ccccc3n2C=C(c2ccc(OC)cc2)N1Cc1ccccc1,81.3%,102%,102,136%,90.8%,95.9%,64.5%,96%,83.6%,92.8%,103%,73.5%,109%,100%,101%,89.2%,103%,115%,97.1%,98.1%
CC1=C[C@H]2c3c(c(O)c(O)c4oc5ccccc5c(=O)c34)[C@H](c3cc(O)c(O)c4oc5ccccc5c(=O)c34)[C@H]2C(C)(C)C1,-4.58% (active),-14.4% (active),18.7,-9.58% (active),-37.6% (active),-5.31% (active),-18.3% (active),-11.8% (active),-76.6% (active),10.7%,14.9%,3.25% (active),-1.47% (active),12.1%,7.55% (active),5.33% (active),-33.4% (active),-5.05% (active),7.1% (active),-70.4% (active)
O=C1c2cccc3cccc(c23)C(=O)N1CCCCN1CCN(CCCCOc2ccc(-c3nc4ccc(N5CCOCC5)cc4[nH]3)cc2)CC1,79.2%,90.9%,94.8,98.3%,75%,-29.5% (active),70.4%,39.6%,80.6%,93.9%,77.2%,57.1%,86.5%,91.6%,24.1%,68.6%,74.7%,106%,96.6%,98.4%
COc1cccc(-c2nc3sccn3c2-c2ccnc(NCCNS(=O)(=O)c3ccccc3)c2)c1,18.9%,18.7%,58.3,36.8%,20%,21.9%,29.8%,10.3%,38.9%,21.6%,20.5%,11.1%,43.1%,58.9%,47.5%,31.9%,10.8%,66.9%,42.5%,22.5%
COc1cc2nc(N3CCCC3)nc(Nc3ccccc3)c2cc1OC,2.6% (active),29.2%,19.3,16.3%,-42.1% (active),-25.9% (active),-53% (active),-39.8% (active),-90.5% (active),-84.1% (active),9.82% (active),-11.6% (active),-85.9% (active),-69.4% (active),-84.5% (active),-0.197% (active),-63.2% (active),-87.4% (active),-84.2% (active),-70.7% (active)
Cc1nc(/N=C(\N)NC(=O)Nc2cccc([N+](=O)[O-])c2)sc1C,81.8%,90.5%,93.7,83.3%,90.5%,84.1%,49.2%,89.1%,90.5%,90.6%,89.8%,14.3%,78.2%,98.8%,91.4%,92.9%,83.3%,78.4%,88.5%,57.1%
COc1cc2nc(N3CCCC3)nc(NCC3CCCCC3)c2cc1OC,57.3%,80.1%,50.1,74.7%,-45% (active),-16.9% (active),-57.2% (active),6.9% (active),-82.5% (active),-86.2% (active),36.2%,-9.67% (active),-87.8% (active),-39.9% (active),-84% (active),74.4%,-70.9% (active),-84.2% (active),-82.8% (active),-79.3% (active)
O=C1OC(c2ccccc2)C(O)=C1c1ccccc1 (stereo not given),115%,100%,130,122%,113%,96.4%,110%,86.6%,116%,120%,112%,110%,116%,104%,111%,96.4%,109%,102%,95.2%,111%
COc1ccc(/C=C\c2cc(OC)c(OC)c(OC)c2)cc1OC(=O)c1cccc(Cn2cc(CCOC(=O)[C@H](N)Cc3cn(C)c4ccccc34)nn2)c1,29.6%,19.8%,50.1,44.3%,1.11% (active),61.6%,18.9%,19.7%,15.7%,-54.5% (active),-8.08% (active),4.84% (active),65.4%,42.8%,34.9%,23.1%,14.2%,-13.6% (active),68.2%,9.47% (active)
COC(=O)c1cccc(NC(=O)c2ccc(-c3cccc(N)c3)o2)c1,97.5%,85.8%,101,104%,102%,106%,81.8%,100%,109%,112%,110%,94.9%,91.1%,99.4%,102%,100%,98.4%,92.6%,112%,112%
CC(=O)Nc1ccc(S(=O)(=O)Nc2cccc(-c3nc(-c4ccc(NC(=O)c5cccnc5)cc4Cl)no3)c2)cc1,42.1%,57.9%,41.6,34.9%,18%,32.1%,11.2%,44.2%,41.7%,21.7%,54.6%,18.9%,59.7%,47.5%,76.5%,48.2%,42.2%,7.87% (active),35%,27.1%
COc1ccc(C(=O)COc2ccc(/C=C3\Oc4ccc(OC)cc4C3=O)cc2)cc1,100%,89.5%,100,115%,124%,63.4%,-29.6% (active),105%,114%,128%,116%,16.8%,102%,89.7%,110%,121%,81.9%,104%,94%,110%
COc1ccc(S(=O)(=O)N2CCN(C)CC2)cc1NC(=O)c1[nH]c(C)c2c1CCCCC2=O,66.9%,61.7%,59.9,43.4%,73.3%,34.6%,50.1%,62.3%,58.6%,33.1%,87.1%,46.9%,52%,51.1%,84.3%,82%,54.7%,52.5%,57.9%,54.4%
